Out of some 69,000 compounds screened, about 1,000 (1.4%) showed an effect of 50% or more. The full list was thinned out, with strong results kept by preference.
System: Leishmania donovani
Experiment: Leishmania intramacrophage assay
Assay type: functional, organism-based
Design: scale not given: in the data most compounds retested in dose-response had high values

**Q.** Which “Percent Effect” value (30 µM, 30.03 µM) does the source give for `CN(C(=O)c1cccc2[nH]ncc12)C1CCN(c2ccccn2)CC1` here?
**A.** -37.63%

**Q.** Which “Percent Effect” value (30 µM, 30.03 µM) does the source give for `COc1cc(CNCc2ccnc(N3CCOCC3)c2)cc(Cl)c1OC` here?
**A.** 26.59%

**Q.** How did the “Percent Effect” value (30 µM) turn out when `COc1cc(CNCc2ccnc(N3CCOCC3)c2)cc(OC)c1` was run?
**A.** 28.31%

**Q.** Which “Percent Effect” value (30 µM) does the source give for `COc1c(C)cc(CNCc2ccnc(N3CCOCC3)c2)cc1C.Cl` here?
**A.** 54.99%

**Q.** Which “Percent Effect” value (30.3 µM, […]) does the source give for `O=C(CCc1ccco1)Nc1ncn(CC(=O)N2CCCCCC2)n1` here?
**A.** 4.673%

**Q.** Which “Percent Effect” value (30.3 µM, […]) does the source give for `Cn1ncc2c(N[C@H]3CCCC[C@@H]3O)nc(C(C)(C)C)nc21` here?
**A.** 44.26%

**Q.** For `Cn1ncc2c(N[C@H]3CC[C@@H](N)CC3)nc(C(C)(C)C)nc21`, which “Percent Effect” value (30.3 µM, […]) is on record?
**A.** 100.6%

**Q.** With `Cn1ncc2c(NC3CCCN(C(=O)C4CC4)C3)nc(C(C)(C)C)nc21` (stereo unspecified) as the molecule, how does the “Percent Effect” value (30.3 µM, […]) read?
**A.** -38.63%

**Q.** For `CSCC[C@@H]1CN2CCC[C@H]2CN1Cc1cn(C)nc1C`, which “Percent Effect” value (30.3 µM, […]) is on record?
**A.** -2.658%

**Q.** With `CC1CCCCN1C(=O)COCc1nc(-c2ccncc2)no1` (stereo unspecified) as the molecule, how does the “Percent Effect” value (30.3 µM, […]) read?
**A.** 55.9%

**Q.** Which “Percent Effect” value (30.3 µM, […]) does the source give for `O=C(COCc1nc(-c2ccncc2)no1)N1CCCCC1` here?
**A.** -11.93%

**Q.** Which “Percent Effect” value (30 µM, 30.03 µM) does the source give for `O=C(COCc1nc(-c2ccncc2)no1)N1CCCC1` here?
**A.** 18.4%

**Q.** `O=C(Nc1cccc(F)c1)C1CCN(Cc2noc(C3CC3)n2)CC1` was tested. Which “Percent Effect” value (30.3 µM, […]) did it give?
**A.** 33.46%

**Q.** For `CN(Cc1ccc(C(=O)O)cc1)C(=O)c1sccc1OC(F)F`, which “Percent Effect” value (30.3 µM, […]) is on record?
**A.** 18.71%

**Q.** How did the “Percent Effect” value (30.3 µM, […]) turn out when `CCC1(CO)CCN(C(=O)c2cc(COc3ccccc3F)[nH]n2)CC1` was run?
**A.** -10.91%

**Q.** For `CCC1(CO)CCCN(C(=O)c2cc(COc3cccc(F)c3)[nH]n2)C1` (stereo unspecified), which “Percent Effect” value (30.3 µM, […]) is on record?
**A.** 65.29%

**Q.** For `CCC1(CO)CCCN(C(=O)c2cc(COc3ccccc3F)[nH]n2)C1` (stereo unspecified), which “Percent Effect” value (30.3 µM, […]) is on record?
**A.** -9.881%

**Q.** `Cc1cccc(CN2CCn3c(COc4ncccn4)nnc3C2)n1` was tested. Which “Percent Effect” value (30.3 µM, […]) did it give?
**A.** 26.49%

**Q.** `COCCn1cc(CCC(=O)Nc2c(C)nn(C)c2C)c2ccccc21` was tested. Which “Percent Effect” value (30.3 µM, […]) did it give?
**A.** -5.699%

**Q.** For `CC(C)c1nc(CN(C)C2CCN(CCc3ccncc3)C2)no1` (stereo unspecified), which “Percent Effect” value (30 µM) is on record?
**A.** 35.17%

**Q.** How did the “Percent Effect” value (30.3 µM, […]) turn out when `CC(C)c1nc(CN(C)C(=O)[C@H](N)Cc2ccc(Cl)cc2)cs1` was run?
**A.** 64.25%

**Q.** With `CC(C)C[C@@H](N)C(=O)N(C)Cc1csc(C(C)C)n1` as the molecule, how does the “Percent Effect” value (30.3 µM, […]) read?
**A.** 18.19%

**Q.** How did the “Percent Effect” value (30.3 µM, […]) turn out when `CC(C)c1nc(CN(C)C(=O)C(O)c2ccc(Cl)cc2)cs1` (stereo unspecified) was run?
**A.** -6.394%

**Q.** `CN1CCN(C(=O)CC2CCN(CCc3ccccn3)CC2)CC1` was tested. Which “Percent Effect” value (30 µM, 30.03 µM) did it give?
**A.** 28.67%

**Q.** `COC[C@@H]1CCCN1C(=O)c1cc(-c2cccc(OC)c2)n[nH]1` was tested. Which “Percent Effect” value (30.3 µM, […]) did it give?
**A.** 15.97%

**Q.** Which “Percent Effect” value (30.3 µM, […]) does the source give for `O=C(CCCn1cnc2ccccc2c1=O)Nc1nc[nH]n1` here?
**A.** -11.87%

**Q.** With `CC(C)c1ccc(S(=O)(=O)N2CSCC2C(=O)NCC(F)(F)F)cc1` (stereo unspecified) as the molecule, how does the “Percent Effect” value (30 µM) read?
**A.** 31.97%

**Q.** `CC(C)CCCNC(=O)Nc1ccc(C(N)=O)c(Cl)c1` was tested. Which “Percent Effect” value (30 µM) did it give?
**A.** -4.358%

**Q.** `CC1COC2(CCN(C(=O)Cc3ccncc3)CC2)C1.O=C(O)C(F)(F)F` (stereo unspecified) was tested. Which “Percent Effect” value (30.3 µM, […]) did it give?
**A.** 9.251%

**Q.** Which “Percent Effect” value (30.3 µM, […]) does the source give for `O=C(Cc1ccncc1)N1CCC2(CC1)CC(c1ccccc1)CO2.O=C(O)C(F)(F)F` (stereo unspecified) here?
**A.** 68.9%

**Q.** `O=C(Cc1ccccn1)N1CCC2(CC1)CN(c1ncccn1)CCO2.O=C(O)C(F)(F)F.O=C(O)C(F)(F)F` was tested. Which “Percent Effect” value (30.3 µM, […]) did it give?
**A.** 12.21%

**Q.** How did the “Percent Effect” value (30.3 µM, […]) turn out when `Cn1cc(C2COC3(CCN(C(=O)Cc4ccccc4)CC3)C2)cn1` (stereo unspecified) was run?
**A.** 7.925%

**Q.** Which “Percent Effect” value (30 µM, 30.03 µM) does the source give for `O=C(CC1CC1)N1CCC2(CC1)CN(c1ncccn1)CCO2` here?
**A.** 2.315%

**Q.** For `O=C(Cc1ccccc1)N1CCC2(CC1)CN(c1ncccn1)CCO2`, which “Percent Effect” value (30.3 µM, […]) is on record?
**A.** 60.82%

**Q.** How did the “Percent Effect” value (30.3 µM, […]) turn out when `OCC1(NCc2cnc(-c3ccccn3)s2)CCOCC1` was run?
**A.** -4.185%

**Q.** How did the “Percent Effect” value (30.3 µM, […]) turn out when `CNC(=O)NCC(=O)N(C)C(c1ccc(Cl)cc1)c1cccnc1` (stereo unspecified) was run?
**A.** -0.8032%

**Q.** With `CN(Cc1cncnc1)[C@H]1CN(C(=O)c2ccc[nH]2)[C@@H]2CCCO[C@@H]21` as the molecule, how does the “Percent Effect” value (30.3 µM, […]) read?
**A.** 13.74%

**Q.** Which “Percent Effect” value (30 µM, 30.03 µM) does the source give for `CCCc1n[nH]c(C2CN(C(=O)CCCn3cccn3)CCO2)n1` (stereo unspecified) here?
**A.** 8.129%

**Q.** How did the “Percent Effect” value (30.3 µM, […]) turn out when `CCCc1n[nH]c(C2CN(C(=O)CCCn3ccnc3)CCO2)n1` (stereo unspecified) was run?
**A.** 48.09%

**Q.** `CCCc1n[nH]c(C2CN(C(=O)CCCn3ccnc3C)CCO2)n1` (stereo unspecified) was tested. Which “Percent Effect” value (30.3 µM, […]) did it give?
**A.** 52.76%

**Q.** `CCCC(=O)NCC(=O)Nc1cc(F)ccc1SCC(F)F` was tested. Which “Percent Effect” value (30.3 µM, […]) did it give?
**A.** -46.76%

**Q.** How did the “Percent Effect” value (30.3 µM, […]) turn out when `CN(C)C(=O)CN1C[C@@H]2CC[C@H](C1)N(C(=O)CCCn1cncn1)C2` was run?
**A.** 3.091%

**Q.** For `CC(C)(C)n1nnnc1CN(CCc1ccccc1)Cc1ccccc1`, which “Percent Effect” value (30.3 µM, […]) is on record?
**A.** 46.18%

**Q.** `CC(C)(C)n1nnnc1CN(Cc1ccccc1)Cc1ccc(Cl)cc1` was tested. Which “Percent Effect” value (30.3 µM, […]) did it give?
**A.** 73.63%

**Q.** `CC(C)(C)n1nnnc1CN(Cc1ccccc1)Cc1ccccc1Cl` was tested. Which “Percent Effect” value (30.3 µM, […]) did it give?
**A.** -43.37%

**Q.** `CCC(CNC(=O)c1ccccc1OC)N1CCc2ccccc2C1` (stereo unspecified) was tested. Which “Percent Effect” value (30.3 µM, […]) did it give?
**A.** 6.323%

**Q.** For `CC(C)OCCCNC(=O)CS(=O)(=O)Cc1ccc(Cl)cc1`, which “Percent Effect” value (30 µM) is on record?
**A.** -19.7%

**Q.** Which “Percent Effect” value (30.3 µM, […]) does the source give for `CCC(=O)N1CCCN(Cn2nc(C)c(Br)c2C)CC1` here?
**A.** -2.566%

**Q.** How did the “Percent Effect” value (30.3 µM, […]) turn out when `COC(=O)N1CCCN(Cn2nc(C)c(Br)c2C)CC1` was run?
**A.** -25.9%

**Q.** `COCC(=O)N1CCN(Cn2nc(C)c(Br)c2C)CC1` was tested. Which “Percent Effect” value (30.3 µM, […]) did it give?
**A.** 52.22%

**Q.** With `Cc1ccn(Cc2nc(C(C)OCC(C)C)no2)c(=O)c1` (stereo unspecified) as the molecule, how does the “Percent Effect” value (30.3 µM, […]) read?
**A.** 4.888%

**Q.** `Cc1[nH]ccc1C(=O)N1CCC2(CC1)c1nc[nH]c1CCN2CC(C)C` was tested. Which “Percent Effect” value (30.3 µM, […]) did it give?
**A.** 14.63%

**Q.** With `COc1cccc(C(O)CNC(=O)CC2CCCCC2)c1` (stereo unspecified) as the molecule, how does the “Percent Effect” value (30.3 µM, […]) read?
**A.** -1.709%

**Q.** `OC(CNC1CCSCC1)c1cccc(OCc2ccccc2)c1` (stereo unspecified) was tested. Which “Percent Effect” value (30.3 µM, […]) did it give?
**A.** 77.88%

**Q.** How did the “Percent Effect” value (30 µM) turn out when `c1ccc(COc2cccc(CNC3CCc4ncnn4C3)c2)cc1` (stereo unspecified) was run?
**A.** -0.9201%

**Q.** How did the “Percent Effect” value (30.3 µM, […]) turn out when `OC(CNC1CCOCC1)c1cccc(OCc2ccccc2)c1` (stereo unspecified) was run?
**A.** 10.21%

**Q.** For `CCN1CCC(CC(=O)NCC(O)c2cccc(OC)c2)CC1` (stereo unspecified), which “Percent Effect” value (30.3 µM, […]) is on record?
**A.** 23.15%

**Q.** For `CN1CCC(NCC(O)c2cccc(OCc3ccccc3)c2)CC1` (stereo unspecified), which “Percent Effect” value (30.3 µM, […]) is on record?
**A.** 100.4%

**Q.** How did the “Percent Effect” value (30.3 µM, […]) turn out when `CN(Cc1cnn(C)c1)C(=O)Cc1ccc2c(c1)OCCO2` was run?
**A.** 1.956%

**Q.** `COCCCN(C)C1CCCN(Cc2noc(C)n2)C1` (stereo unspecified) was tested. Which “Percent Effect” value (30 µM, 30.03 µM) did it give?
**A.** 26.31%

**Q.** How did the “Percent Effect” value (30 µM) turn out when `Cc1nc(CN(C)C2CCN(Cc3cccc4c3OCCO4)C2)no1` (stereo unspecified) was run?
**A.** 6.673%

**Q.** Which “Percent Effect” value (30.3 µM, […]) does the source give for `Cn1ccnc1CCNC(=O)NCCC1CCCCO1` (stereo unspecified) here?
**A.** 11.89%

**Q.** With `O=C(C1CCOC1)N1C[C@H]2CN(c3ccccc3)C(=O)[C@H]2C1` (stereo partly specified) as the molecule, how does the “Percent Effect” value (30.3 µM, […]) read?
**A.** 6.072%

**Q.** With `Cc1ncncc1C(=O)NCCN1CCC(C)CC1` as the molecule, how does the “Percent Effect” value (30.3 µM, […]) read?
**A.** 57.89%

**Q.** With `CCc1ncncc1C(=O)NCCN1CCC(C)CC1` as the molecule, how does the “Percent Effect” value (30 µM, 30.03 µM) read?
**A.** 18.33%

**Q.** How did the “Percent Effect” value (30 µM, 30.03 µM) turn out when `CC1CCN(CCNC(=O)c2cncnc2C(C)C)CC1` was run?
**A.** 11.52%

Reference: ChEMBL document CHEMBL3988442, “University of Dundee, Small-Polar-MMV Screening Library” (2021)
